Source: PubChem BioAssay (National Center for Advancing Translational Sciences (NCATS))
ClpP mod = qHTS Assay for Activators of ClpP | ATP-dependent Clp protease proteolytic subunit (Bacillus subtilis (strain 168)), P80244 | purified B. subtilis ClpP, FRET peptide cleavage, 20 min | Potency, µM (titrated, usually from 57.5 µM), for inactives: at the highest dose activity change, negative = active | 340,000 tested, 1.9% active; active = well fitted falling curve with a large enough effect; inconclusive = small, poorly fitted or top-dose-only effect; inactive = no such curve, though single readings can be large or run the other way; also: the source files actives as falling curves though it sought activators and does not explain the sign; nearly all actives have a fitted effect of over 65% in size
Target sequence (P80244 whole entry, looked up): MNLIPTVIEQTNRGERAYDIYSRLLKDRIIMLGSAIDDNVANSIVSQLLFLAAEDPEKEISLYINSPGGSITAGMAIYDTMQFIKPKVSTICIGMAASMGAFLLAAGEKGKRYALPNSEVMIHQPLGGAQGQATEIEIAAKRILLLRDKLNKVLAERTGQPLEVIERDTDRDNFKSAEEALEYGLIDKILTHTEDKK
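ClpP 10 microg/mL final, pH 8 Tris/KCl buffer with BSA, glycerol, Tween-20; compound pinned in; FRET-FV substrate; RT 20 min; Ex320/Em430; ΔFRET vs ADEP 5.8 microM, DMSO, no enzyme.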
Mm-Cpn inhibitor = Inhibitors of TCP-1 ring complex (TRiC) of Methanococcus maripaludis (MmCpn): qHTS | purified Mm-Cpn ATPase, ADP Transcreener TR-FRET | Potency, µM (titrated, usually from 76.9 µM), inactives show top-dose activity, negative = inhibition, usual class: inhibitors | 330,000 tested, 0.031% active | AID 504842, 2011; also: % is scaled to controls: 0 for no effect and ±100 for the full control effect; nearly all actives have a fitted effect of over 80% in size
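Purified archaeal Mm-CPN (25nM final) preincubated 10 min at 37degC with compound, then 10uM ATP for 30 min at 37degC; ADP measured by HTRF Transcreener TR-FRET; buffer 30 mM TRIS pH 7.4, 100mM KCl, 5mM MgCl2, 1mM DTT.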
Abeta yeast res = qHTS for compounds that reverse cellular toxicity of Amyloid beta (A-beta) peptide in yeast: Primary Screen; yeast expressing A-beta42, growth rescue, OD600, 48 h; response scale: 0% DMSO, 100% iron-clioquinol control; Potency, µM (highest dose often 46.1 µM), actives largely listed as activators; 410,000 tested, 0.063% active; also: nearly all actives have a fitted effect of over 55% in size
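Yeast growth medium received pinned compounds, then yeast cells expressing toxic A-beta were added; plates incubated at 30 C for 48 hr. Growth read as absorbance at 600 nm, normalized to DMSO and equimolar FeCl3 plus clioquinol controls.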
TDP43 rescue = qHTS of TDP-43 Inhibitors; TDP-43 expressing yeast growth rescue, BacTiter-Glo, 24 h; Potency, µM (titrated, usually from 46.1 µM), for inactives: at the highest dose growth rescue (activation), actives largely listed as activators; 410,000 tested, 1.8% active; AID 652104, 2013; also: % of control where 0% means no effect; nearly all actives have a fitted effect of over 50% in size
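In this qHTS, compounds that restore growth of yeast expressing TDP-43 appear as activators. Cells (OD600=0.02, galactose medium, raffinose-pregrown) are incubated with compound 24 hr at 30 deg C and growth is quantified by BacTiter-Glo.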
FUS yeast rescue = qHTS for Suppressors of FUS Proteinopathy: Primary screen using FUS-linked yeast assay. S. cerevisiae FUS-expressing, growth rescue, OD600, 24 h. Potency, µM (titrated, usually from 76.6 µM), hits mostly activators. 390,000 tested, 0.24% active. AID 1347120, 2019;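 also: plate controls were DMSO vehicle for no effect and reference control for full effect; nearly all actives have a fitted effect of over 55% in size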
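Cultures pregrown in 2.5% raffinose medium are shifted to minimal medium containing 2% galactose to express toxic FUS. Compounds are tested at several concentrations. After 24hr at 30C, growth is quantified at 600 nm absorbance.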
aSyn yeast inh = qHTS of alpha-syn Inhibitors; Yeast expressing alpha-synuclein, growth rescue, BacTiter-Glo, 24 h; Potency, µM (series often up to 46.1 µM), without a hit: at the top dose growth rescue (activation), most hits filed as activators; 370,000 tested, 0.14% active; also: % of control where 0% means no effect; nearly all actives have a fitted effect of over 65% in size
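Galactose-induced alpha-syn yeast (OD600=0.02, raffinose-pregrown) + pinned cpd, 24 hr, 30 deg C; growth by BacTiter-Glo luminescence. Growth restoration scores as activation.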
* marks the source's active call; other numbers are inactive results; i = inactive; ? = inconclusive; . = no result given; [ ] = another dose, or the depositor's remark. In the library only some 3.6% were active in any assay of this set; here they are far more common. Unless noted, calls follow the shape of the dose curve; as a rule, active = well fitted curve in the direction sought with a large enough effect; inconclusive = small, poorly fitted or top-dose-only effect, or another doubt; inactive = no such curve, though single readings can be large; an effect the other way counts as inactive or inconclusive. Potency is read from the fitted curve at half-maximal effect.

SMILES	ClpP mod	Mm-Cpn inhibitor	Abeta yeast res	TDP43 rescue	FUS yeast rescue	aSyn yeast inh
Cc1cc(C)c(S(=O)(=O)NC2CC3CCC2C3)c(C)c1 (stereo not drawn)	-2.0%	0.1%	i	12.6µM*	i	-13.0%
S=c1[nH]nc(Cc2sc(-c3ccccc3)nc2-c2ccccc2)o1	-13.8%	-17.6%	i	12.6µM*	?	-65.6%
O=C1/C(=C/N(C(=O)c2ccco2)c2ccc(Cl)cc2)Sc2ccccc21	10µM*	-1.6%	i	?	.	-15.7%
O=C(NCCc1ccc(F)cc1)c1cc(=O)c2ccccc2o1	.	0.6%	i	22.4µM*	i	14.0%
Cc1ccc(Nc2nc(N)nc(CSc3nccn3C)n2)c(C)c1	3.98µM*	-2.3%	i	17.9%	i	2.4%
COc1ccc(-c2sc3ccc(OC)cc3c2C#CCCO)cc1	4.1%	-11.3%	i	22.4µM*	?	2.2%
Cc1ccc(C(=O)O)cc1-n1c(C)ccc1-c1ccccc1	-2.6%	.	i	4.0%	i	.
Cc1ccccc1CCNC(=O)c1ccc(NC(=O)N2CC(C)Sc3ccccc32)cc1 (stereo not drawn)	-13.2%	.	i	21.8%	i	.
Cc1cccc(Cn2nc(C)n3c(cc4cc(C)ccc43)c2=O)c1	-1.8%	.	i	4.6%	i	.
CCc1ccc(C=NN2CCN(Cc3ccc(C)cc3C)CC2)cc1	.	.	.	.	i	.
COc1ccc(-c2nc(SCC(=O)Nc3ccc4c(c3)OCO4)c(-c3ccc(OC)cc3)[nH]2)cc1	?	.	i	14.0%	i	.
Cc1ccc(-c2cc(-c3ccccc3Cl)[nH]n2)c(O)c1	-1.1%	1.5%	i	-1.2%	i	-49.3%
Cc1cc(C)cc(OCCOCCn2c(-c3ccc(Cl)cc3)nc3ccccc3c2=O)c1	-4.7%	.	i	31.2%	i	.
O=C(CNC(=S)NC(=O)c1ccc(Cl)cc1)c1ccccc1	28.2µM*	-0.7%	i	3.5%	.	-10.8%
Cc1cn2c(=O)c(S(=O)(=O)NCc3ccc(F)cc3)c(C)nc2s1	31.6µM*	.	i	5.1%	i	.
CSc1ccc(Cl)c(C(=O)OCC(=O)Nc2ccccc2OC(F)F)c1	28.2µM*	-3.0%	i	3.6%	.	-1.7%
Cc1ccccc1-c1cc(-c2ccccc2O)n[nH]1	0.2%	0.4%	i	11.2µM*	i	6.6%
CN1OC[C@@H]2CN(C(=O)Cc3ccccc3)[C@H](c3ccccc3Br)C[C@@H]21	-1.8%	.	i	0.0%	i	0.7%
Cc1c(Cl)cccc1NC(=O)Cn1c(=O)nc(-c2ccccc2)c2ccccc21	40.7%	.	i	0.0%	i	.
Cc1cccc(NC2=C(Cl)C(=O)OC2OC(C)C)c1 (stereo not drawn)	-0.7%	4.5%	i	12.6µM*	i	0.7%
NC(=S)Cc1ccc(Cl)cc1Cl	-1.9%	-1.1%	i	12.6µM*	i	-3.6%
COCCCNc1nc2ccccc2nc1NS(=O)(=O)c1cccc(C)c1	-2.0%	-17.2%	i	14.1µM*	i	-5.5%
S=C(NCCCc1ccccc1)Nc1ccccc1	0.2%	3.4%	20µM*	29.3%	i	7.4%
O=C(O)Cn1cc(C(=O)c2cccs2)c2ccccc21	-0.8%	-6.3%	i	-15.6%	i	6.6%
CC(C)c1ccc(NC(=O)C2CCCN(S(=O)(=O)c3cccc4cccnc34)C2)cc1 (stereo not drawn)	-1.4%	.	i	12.5%	i	.
SMILES	ClpP mod	Mm-Cpn inhibitor	Abeta yeast res	TDP43 rescue	FUS yeast rescue	aSyn yeast inh
CCOc1cc(/C=C/c2ccc3cccc([N+](=O)[O-])c3n2)ccc1O	-7.0%	0.6%	i	15.8µM*	.	1.7%
CN(Cc1ccc(Cl)cc1Cl)C(=O)CNC(=O)c1ccco1	-1.0%	-3.2%	i	29.6%	i	6.9%
CN(C)S(=O)(=O)c1ccc(C(=O)Nc2nnc(Cc3ccccc3)s2)cc1	22.4µM*	-4.6%	i	20.0%	i	4.8%
CCOc1ccccc1NC(=O)COC(=O)c1cc(C(=O)OC)cc([N+](=O)[O-])c1	-1.5%	-0.4%	i	-26.3%	i	-0.7%
CCc1ccc(-c2cc(C)no2)cc1S(=O)(=O)Nc1ccccn1	3.4%	0.2%	i	-11.3%	i	-5.2%
CC(=NNC(=S)N1CCCCC1)c1ccccn1	?	.	i	-76.7%	i	-8.5%
COCCCNC(=O)c1cn(CCOC)c(=O)c2c1c1ccccc1n2C	3.5%	-1.8%	i	-2.8%	i	-13.0%
COc1ccccc1-c1ccc(/C=C2\C=CC(=O)O2)o1	.	-1.6%	i	?	?	5.5%
COc1cccc(CNC(=O)Cn2c(=O)ccc3cc(S(=O)(=O)N4CCCC4)ccc32)c1	-20.6%	.	i	9.6%	i	-1.2%
COc1ccccc1NC(=O)COC(=O)C1CCCC1	-2.5%	0.6%	i	1.2%	i	-21.2%
COc1ccc([C@H]2CC(=O)C=C(c3cccc(Cl)c3)C2)cc1OC	-0.9%	1.8%	i	22.4µM*	i	10.1%
Cc1ccc(NC(=O)c2cc(=O)c3ccccc3o2)c(C)c1	0.6%	0.5%	i	6.4%	i	-1.8%
O=C(COc1ccc(F)cc1)Nc1ccccc1OCc1cc(=O)n2ccccc2n1	?	.	i	0.0%	i	.
COc1ccc(NC(=O)C(Cl)=C(Cl)Cl)cn1	.	0.4%	i	12.6µM*	i	6.3%
Oc1cccc(NC(=S)Nc2ccc(SC(F)F)cc2)c1	-1.0%	0.8%	i	19.2%	i	-3.8%
O=[N+]([O-])c1ccc(C=C2c3ccccc3-c3ccccc32)cc1	0.4%	.	.	.	.	.
Clc1cccc(CNc2ncnc3c2nc2n3CCCC2)c1	-3.3%	.	?	12.6µM*	i	.
CCCCn1c(N)c(N(CCC(C)C)C(=O)c2[nH]c(C)c(C(=O)OCC)c2C)c(=O)[nH]c1=O	17.8µM*	2.8%	i	-21.1%	i	-4.4%
